Assay results as given in PubChem BioAssay (NCATS).
Inconclusive results are not listed. Activity calls are given as the source filed them. Calls follow the shape of the dose curve; as a rule, active = well fitted inhibition curve with a large enough effect; inconclusive = small, poorly fitted or top-dose-only effect; inactive = no such curve, though single readings can be large or run the other way.

Test: BET inhibitor-based combinations targeting novel dependencies in MECOM-rearranged (r) AML: SET-2 cell line (AID 2202231);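 as to viability: plate controls were DMSO treated cells for no effect and wells without cells for full effect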
Conditions: SET-2 AML cells viability, CellTiter-Glo luminescence, 48 h; viability: stronger effect = lower value, concentration not given here
In short: (§1)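 Readout: CellTiter-Glo luminescence. Exposure: 48 h, 11 concentrations, 500 cells/well. Metric: AUC and within-line Z-AUC after DMSO/empty-well normalization.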
Also: nearly all actives have a fitted effect of over 35% in size.
Potency is read from the fitted curve at half-maximal effect.

Structure (SMILES) | viability | Potency
CCOC(=O)c1c(C)n(C)c2ccc(O)cc12 | 110% (inactive) | 
N=C(N)c1ccc2cc(OC(=O)c3ccc(N=C(N)N)cc3)ccc2c1 | 105% (inactive) | 
Nc1nccc(-c2ccc3noc(-c4ccc(Cl)cc4)c3c2)n1 | 88.8% (inactive) | 
Cn1c(=O)c(F)c(Nc2ccc(I)cc2F)c2c(=O)n(C[C@@H](O)CO)cnc21 |  | 16.6 µM (active)
CCCCCCCN(CC)CCCC(O)c1ccc(NS(C)(=O)=O)cc1 (stereo unspecified) | 96.2% (inactive) | 
CC(=O)Oc1cc2c(s1)CCN(C(C(=O)C1CC1)c1ccccc1F)C2 (stereo unspecified) | 102% (inactive) | 
COC(c1ccccc1)(c1ccccc1)[C@H](Oc1nc(C)cc(C)n1)C(=O)O | 106% (inactive) | 

Test: BET inhibitor-based combinations targeting novel dependencies in MECOM-rearranged (r) AML: OCI-AML3 cell line (AID 2202232);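 as to viability (% of control): plate controls were DMSO vehicle wells for no effect and wells without cells for full effect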
Conditions: CellTiter-Glo luminescence, 48 h; Potency: OCI-AML3 viability; series mostly up to 46 µM; viability (% of control): at the top concentration
In short: as §1

Structure (SMILES) | Potency | viability (% of control)
Cc1[nH]nc2ccc(-c3cncc(OC[C@@H](N)Cc4ccccc4)c3)cc12 | 1.18 µM (active) | 
O=C(NC(Cc1cc(=O)[nH]c2ccccc12)C(=O)O)c1ccc(Cl)cc1 (stereo unspecified) |  | 106% (inactive)
CO[C@@H]1[C@H](N(C)C(=O)c2ccccc2)C[C@H]2O[C@]1(C)n1c3ccccc3c3c4c(c5c6ccccc6n2c5c31)C(=O)NC4 | 3.32 µM (active) | 
O=C(Nc1c(Cl)cncc1Cl)c1ccc(OC(F)F)c(OCC2CC2)c1 |  | 104% (inactive)
COC(=O)Nc1ccc(-c2nc(N3CCOCC3)c3cnn(C4CCN(C(=O)OC)CC4)c3n2)cc1 | 4.17 µM (active) | 
NC(=NCCCCCCN=C(N)N=C(N)Nc1ccc(Cl)cc1)N=C(N)Nc1ccc(Cl)cc1 | 18.6 µM (active) | 
CC(=O)OC[C@@H]1O[C@@H](n2ccc(=O)[nH]c2=O)[C@H](OC(C)=O)[C@H]1OC(C)=O |  | 92.3% (inactive)
Cc1cc([C@@H](C)Nc2ccccc2C(=O)O)c2nc(N3CCOCC3)cc(=O)n2c1 | 1.32 µM (active) | 
C[C@@H]1C(=O)O[C@H]2CC34[C@H]5C[C@@H](C(C)(C)C)C36[C@H](OC(=O)[C@@H]6O)O[C@@]4(C(=O)O5)[C@]21O (stereo partly specified) |  | 0.393% (inactive)
CC(C)(C)c1cc(C(C)(C)C)c(NC(=O)c2c[nH]c3ccccc3c2=O)cc1O | 20.9 µM (active) | 
CSc1cccc(Nc2ncc3cc(-c4c(Cl)cccc4Cl)c(=O)n(C)c3n2)c1 |  | 97.9% (inactive)
CO[C@@H](C(=O)N1Cc2[nH]nc(NC(=O)c3ccc(N4CCN(C)CC4)cc3)c2C1)c1ccccc1 | 1.86 µM (active) | 
CC[C@H](NC(C)C)[C@H](O)c1ccc(O)c2[nH]c(=O)ccc12 |  | 115% (inactive)
Oc1cccc(-c2nc(N3CCOCC3)c3oc4ncccc4c3n2)c1 | 0.0661 µM (active) | 
CCCCCCOC(=O)NC(=N)c1ccc(NCc2nc3cc(C(=O)N(CCC(=O)OCC)c4ccccn4)ccc3n2C)cc1 | 8.33 µM (active) | 
Cc1cc(NC(=O)Nc2ccc(N(C)C)cc2)c2cc(F)cc(F)c2n1 | 8.11 µM (active) | 
COc1ccc(-c2ccc3c(N4CCOCC4)nc(N4C[C@@H](C)O[C@@H](C)C4)nc3n2)cc1CO | 1.18 µM (active) | 
O=C(Nc1nnc(-c2ccco2)o1)c1cc(-c2ccccc2)nc2ccccc12 | 14.8 µM (active) | 
COc1cccc([C@@H](C)NCCCc2ccccc2Cl)c1 | 16.6 µM (active) | 
